# Results filed as inconclusive are left out. Activity calls are given as the source filed them. Rule for the calls: active = hit-call score of the fitted dose curve at least 0.9, where 1 is the maximum; inconclusive = response in the unintended direction; inactive = score below 0.9.
# Assay: ACEA_ER_AUC_viability: ACEA Biosciences xCELLigence Real-Time Cell Analysis on Estrogen Receptor Agonism for Viability (AID 2283782);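 note: continuous compound exposure with impedance area under curve over 80 h; hit means loss of impedance signal meaning reduced cell growth or viability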
# Experimental: ACEA_ER is a cell-based, single-readout assay that uses T47D, a human breast cell line, with measurements taken at 80 hours after chemical dosing in a 96-well plate, although TO2 (mc0.srcf) used a 384-well plate. Differences in plate size can be ignored given data normalization.ACEA_ER_AUC_viability is one of two assay component(s) measured or calculated from the ACEA_ER assay. It is designed to make measurements of real-time cell-growth kinetics, a form of growth reporter, as detected with electrical impedance signals by Real-Time Cell Electrode Sensor (RT-CES) technology.Data from the assay component ACEA_ER_AUC_viability was analyzed in the positive analysis fitting direction relative to DMSO as the negative control and baseline of activity. Using a type of growth reporter, loss-of-signal activity can be used to understand changes in the viability. Furthermore, this assay endpoint can be referred to as a secondary readout, because this assay has produced multiple assay endpoints where this one serves a viability function. To generalize the intended target to other relatable targets, this assay endpoint is annotated to the cell cycle intended target family, where the subfamily is cytotoxicity.
# The xCELLigence system Multi-E-Plate stations were used to measure the time-dependent response to chemicals. Each compound was tested in an eight-point, 1:4 serial dilution series starting at a maximum final concentration of 100 uM. A maximum starting concentration of 0.5% DMSO was present in the 100 uM chemical samples and was diluted along with the test article dilution series. The screen was performed in biological duplicate using two separate, 96-well, E-Plates 96 for each dilution series (n = 2). Positive controls (MG132 and E2) and a negative control (assay media) were tested in quadruplicate on each testing plate. Then, 0.5% and 0.125% DMSO were tested in duplicates in each plate to serve as solvent controls for the 2 highest concentrations of testing compounds: 100 uM and 25 uM. Reference compounds were tested with 8 concentrations with 1:5 serial dilutions. All screening was carried out by ACEA Biosciences, Inc. (San Diego, CA). T-47D cells purchased from ATCC were maintained in RPMI1640 media supplemented with 10% characterized fetal bovine serum (FBS). Before screening, T-47D cells were preconditioned in assay medium: phenol red-free RPMI1640 supplemented with 10% charcoal-stripped FBS. Cells were then detached and seeded in E-Plates 96 in assay medium. After overnight monitoring of growth once every hour, compounds were added to […] cells and remained in the medium until the end of the experiment. Cellular responses were then recorded once every 5 min for the first 5 h, and once every hour for an additional 100 h.
Compound,AC50,outcome
CCN(CC)c1ccc2c(-c3ccccc3C(=O)O)c3ccc(=[N+](CC)CC)cc-3oc2c1,29.1 µM (active),–
CCC/C=C/C=O,–,inactive
CCCCCCCCCCCCCCCCCC(=O)OCC(CC)CCCC (stereo not given),–,inactive
CO[Si](C)(OC)c1ccccc1,–,inactive
CC(=O)OCCC(C)CC(C)(C)C (stereo not given),–,inactive
CCCC(C)C=O (stereo not given),20.8 µM (active),–
CCCC(=O)OCCC(C)CCC=C(C)C (stereo not given),77.8 µM (active),–
c1ccc2sc(SN(C3CCCCC3)C3CCCCC3)nc2c1,81.8 µM (active),–
O=C1CCCCCCCCCCOCCCCO1,55.4 µM (active),–
O=C(O)c1ccc(C(=O)O)cc1,–,inactive
CC(=O)OCc1ccc2c(c1)OCO2,–,inactive
CCCCOCCOCCOCCOCCO,–,inactive
NCCOCCO,–,inactive
N#Cc1ccccc1,–,inactive
C=C(C)C(=O)O[C@H]1C[C@@H]2CC[C@@]1(C)C2(C)C,–,inactive
CCCCO,35.2 µM (active),–
COc1cc(C=O)ccc1OC(=O)C(C)C,–,inactive
O=Nc1ccc(Nc2ccccc2)cc1,11.1 µM (active),–
CCCCCOC(=O)CCC,–,inactive
CCCCCCCCCCCCN,66.3 µM (active),–

Compound,AC50,outcome
OCc1cccnc1,–,inactive
CC(CN1c2ccccc2Sc2ccccc21)N(C)C (stereo not given),17.2 µM (active),–
CCCCNC(=O)NS(=O)(=O)c1ccc(C)cc1,–,inactive
CC(C)CCCCCCCOC(=O)c1ccc(C(=O)OCCCCCCCC(C)C)c(C(=O)OCCCCCCCC(C)C)c1,–,inactive
CC(C)c1ccc(C(C)C)cc1,–,inactive
O=C=NC1CCC(CC2CCC(N=C=O)CC2)CC1 (stereo not given),28.5 µM (active),–
CC(C)=CCC[C@](C)(O)[C@@H]1CC=C(C)CC1,84.5 µM (active),–
CCCCC(CC)COC(=O)/C=C\C(=O)OCC(CC)CCCC (stereo not given),27.4 µM (active),–
CN(C)CCCN,–,inactive
CCCCCCCCCCCCCOS(=O)(=O)O,73.8 µM (active),–
OC1C(O)C(O)C(O)C(O)C1O (stereo not given),–,inactive
CCCCC(CC)COCCC#N (stereo not given),–,inactive
CC(CC(C)(C)C)CC(C)(C)CC(C)(C)C (stereo not given),–,inactive
C=C[Si](OCC)(OCC)OCC,–,inactive
CC(=O)Nc1ccccc1O,–,inactive
O=[N+]([O-])c1cc(C(F)(F)F)ccc1Cl,49.8 µM (active),–
Nc1cc([N+](=O)[O-])ccc1O,9.92 µM (active),–
CC1COc2ccccc2N1C(=O)C(Cl)Cl (stereo not given),4.69 µM (active),–
CSc1nc(NC2CC2)nc(NC(C)(C)C)n1,–,inactive
CCC(=O)OCc1ccccc1,–,inactive

# From PubChem BioAssay (EPA / NIEHS)
